# From PubChem BioAssay
# Values without a mark were called inactive. The rule behind the calls is not given here.
# Biological target: Pantothenate synthetase (Mycobacterium tuberculosis (strain ATCC 25618 / H37Rv)) (UniProt P9WIL5)
# Test: Coupled enzyme confirmation of inhibitors against recombinant Mtb PanC (AID 375);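 note: 0% = full reaction with vehicle and 100% = no enzyme background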
# Conditions: coupled enzyme assay; at 10 µM, hits give high values
# Sequence of Pantothenate synthetase (Mycobacterium tuberculosis (strain ATCC 25618 / H37Rv)) (P9WIL5 whole entry, looked up): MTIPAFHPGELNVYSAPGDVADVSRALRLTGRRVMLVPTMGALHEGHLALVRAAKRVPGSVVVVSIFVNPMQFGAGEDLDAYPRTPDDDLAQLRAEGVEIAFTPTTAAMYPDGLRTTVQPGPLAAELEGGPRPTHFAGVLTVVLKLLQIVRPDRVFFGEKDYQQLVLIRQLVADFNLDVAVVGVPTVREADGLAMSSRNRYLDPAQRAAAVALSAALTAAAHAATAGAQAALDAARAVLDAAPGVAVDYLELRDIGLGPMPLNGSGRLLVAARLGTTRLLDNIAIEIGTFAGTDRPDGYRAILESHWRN
row,Structure (SMILES),inhibition [%]
1,COC(=O)c1cc(-c2ccccc2)sc1NC(=O)c1cc(C)on1,0
2,CCOC(=O)c1cc(-c2ccc3c(c2)OCO3)nc2onc(C)c12,0
3,Cc1cccc(NS(=O)(=O)c2cc(C(=O)OCC(=O)Nc3cc(C)on3)ccc2C)c1,0
4,Cc1ccc2c(c1)sc1ncc(NC(=O)c3ccccc3)c(=O)n12,2
5,COc1ccccc1NC(=O)CSC1CC(=O)N(c2ccc3c(c2)OCO3)C1=O (stereo not given),0
6,CC(=O)N1CCN(S(=O)(=O)c2ccc(S(=O)(=O)NCC(C)C)cc2)CC1,5
7,CN(C)/C=C1\N=C(c2ccc3c(c2)OCO3)OC1=O,0
8,Cc1cccc2c(=O)oc(-c3ccc4c(c3)C(=O)N(CC3CCCO3)C4=O)nc12 (stereo not given),0
9,COC(=O)C(C#N)C(=C1C(=O)CC(C)(C)CC1=O)c1ccc(O)cc1 (stereo not given),0
10,COC(=O)Oc1c(Br)c(=O)oc2ccccc12,0
11,CCc1nc(C)c(C#N)c2cc(OC)c(OC)cc12,0
12,Cc1ccc(-c2noc(CN3CCN(c4ccccc4F)CC3)n2)cc1,0
13,COCCOC(=O)c1c(C)oc2ccc(NS(=O)(=O)c3ccc(F)cc3)cc12,3
14,CCCN1CC23C=CC(O2)C(C(=O)O)C3C1=O (stereo not given),0
15,O=C(COc1nnc2ccccn12)N1CCN(S(=O)(=O)c2ccccc2)CC1,1
16,Nc1cc(N)nc(SCc2ccccc2)n1,0
17,c1ccc(-c2noc(-c3cccnc3)n2)nc1,0
18,CC(=O)c1sc(NC(=O)C2COc3ccccc3O2)nc1C (stereo not given),3
19,CCOC(=O)c1cc2c(=O)n3cccc(C)c3nc2n(CCc2ccccc2)c1=N,0
20,O=C(NCC(F)(F)F)N1CCOCC1,0

row,Structure (SMILES),inhibition [%]
1,O=c1[nH]c2cc3c(cc2cc1C(c1nnnn1Cc1ccccc1)N1CCCc2ccccc21)OCO3 (stereo not given),1
2,Cc1csc(NC(=O)c2cccs2)n1,0
3,O=C(Nc1ccc(N2CCOCC2)c(F)c1)c1ccncc1,0
4,O=C(c1ccccc1)c1ccc(N2CCNCC2)cc1,3
5,CC1(C)Cc2c(c(N3CCOCC3)nc3sc(C#N)c(N)c23)CS1,0
6,Cc1cc(C(=O)CSc2nnc(-c3ccccc3)n2C)c(C)n1C,0
7,Cn1c(SCc2ccccc2)nnc1C1CCCNC1 (stereo not given),0
8,COc1ccc(-c2cc(C(=O)NCCc3ccccc3)no2)cc1OC,4
9,CCOc1ccc(-n2c(C)nc3c(cnn3-c3ccc(Cl)cc3)c2=O)cc1,4
10,CCOC(=O)c1c(C)oc2ccc(OCC(N)=O)cc12,0
11,CCOc1ccccc1C(=O)NCCCn1ccnc1,14
12,COCCNC(=O)C(c1ccc(C)o1)N(Cc1cccs1)C(=O)c1snc(C(N)=O)c1N (stereo not given),4
13,CN1CCN(CC(=O)Nc2ccc(Cl)cc2Cl)CC1,3
14,Nc1nnc(SCCOc2ccccc2)s1,3
15,CC(CCc1ccccc1)NCc1ccncc1 (stereo not given),5
16,COc1cccc(C(=O)Nc2cc(C)c3c(=O)oc4ccccc4c3n2)c1,0
17,Cn1c(NC(=O)c2cccc(Cn3cc(Cl)cn3)c2)nc2ccccc21,8
18,O=C(CCN1CCN(c2ccc(F)cc2)CC1)Nc1ccccc1F,1
19,CCCCn1c(CN2CCN(c3cccc(Cl)c3)CC2)nc2c1c(=O)n(C)c(=O)n2C,6
20,CCOC(=O)N1CCN(C(=O)c2ccc3c(=O)n(CCc4ccccc4)c(=O)[nH]c3c2)CC1,0
